# From PubChem BioAssay (Tox21)
# Records with an inconclusive call do not appear. Entries that show only a call come without a potency. Values without a mark were called inactive. Active and inactive are the calls of the source. Unless noted, calls follow the shape of the dose curve; as a rule, active = well fitted curve in the direction sought with a large enough effect in the repeat runs; inconclusive = weak or mixed curves; inactive = no such curve, though single readings can be large; an effect the other way counts as inactive or inconclusive.
# Columns and labels:
# [1] = qHTS assay to identify small molecule antagonists of the vitamin D receptor (VDR) signaling pathway - cell viability counter screen (AID 743225); settings: VDR-bla HEK293T viability, CellTiter-Glo luminescence, 16 h; series mostly up to 61 µM; also: nearly all actives have a fitted effect of over 50% in size; also: potency is read from the fitted curve at half-maximal effect
# Procedure, shortened: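 VDR-bla HEK 293T cells, 4 h pre-incubation at 37C, then compound plus 1-alpha,25-dihydroxyvitamin D3 (3 nM final) for 16 h. After the beta-lactamase FRET read, CellTiter-Glo was added to the same wells; luminescence after 30 min at room temperature.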
# [2] = qHTS assay to identify small molecule agonists of the NFkB signaling pathway (AID 1159509; active = well fitted curve in the direction sought with a large enough effect in the signal ratio in the repeat runs, not every such curve was filed as active; the % refers to the signal ratio; also: potency is read from the fitted curve at half-maximal effect); settings: NFkB-bla ME-180 cells, beta-lactamase FRET ratio, 5 h; series mostly up to 61 µM
# Procedure, shortened: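 NFkB-bla ME-180 cells with a beta-lactamase reporter under an NF-kB response element were plated overnight, treated with compounds in DMSO for 5 hr at 37 C, then loaded with FRET substrate for 1.5 hr at room temperature.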
# [3] = qHTS assay to identify small molecule agonists of the NFkB signaling pathway - cell viability counter screen (AID 1159515; calls by dose curve; also: nearly all actives have a fitted effect of over 55% in size); settings: NFkB-bla ME-180 viability, CellTiter-Glo luminescence, 5 h; series mostly up to 61 µM
# Procedure, shortened: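 Viability in NFkB-bla ME-180 cells was measured by CellTiter-Glo luminescence, 30 min room temperature, in wells already treated 5 hr with compounds and read for reporter FRET.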
# [4] = qHTS assay to identify small molecule agonists of the endoplasmic reticulum stress response signaling pathway - cell viability counter screen (AID 1159517; calls by dose curve; also: nearly all actives have a fitted effect of over 50% in size; also: potency is read from the fitted curve at half-maximal effect); settings: ESRE-bla HeLa viability, CellTiter-Glo luminescence, 5 h; series mostly up to 61 µM
# Procedure, shortened: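 Cells, HeLa ESRE-bla; density, 1,500/well; dosing, 5 hr at 37 C, 5% CO2; readout, CellTiter-Glo luminescence after 30 min RT.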
# [5] = qHTS assay to identify small molecule antagonists of the retinoid-related orphan receptor gamma (ROR-gamma) signaling pathway - cell viability counter screen (AID 1159520); settings: Tet-on RORgamma CHO cells viability, ATP luminescence, 16 h; series mostly up to 92.4 µM; also: nearly all actives have a fitted effect of over 50% in size; also: potency is read from the fitted curve at half-maximal effect
# Procedure, shortened: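 Cytotoxicity was read from cellular ATP (CellTiter-Glo luminescence) after 16 hr at 37 C with 1 uM doxycycline induction. The inducer was added 2 hr after compound transfer to Tet-on ROR gamma CHO cells.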
# [6] = qHTS assay to identify small molecule agonists of the AP-1 signaling pathway - cell viability counter screen (AID 1159525; calls by dose curve; also: nearly all actives have a fitted effect of over 55% in size); settings: ME-180 AP-1-bla cells viability, ATP luminescence, 5 h; series mostly up to 76.8 µM
# Procedure, shortened: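 Luminescent ATP readout (Cell Titer Glo, 30 min RT), normalised to DMSO and tetra n-octyl ammonium bromide controls. Cells were ME-180 AP-1-bla in 0.5% dialyzed FBS Opti-MEM, with a 5 h, 37 °C compound exposure.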
# [7] = qHTS assay to identify small molecule agonists of the vitamin D receptor (VDR) signaling pathway - cell viability counter screen (AID 743224); settings: VDR-bla HEK293T viability, CellTiter-Glo luminescence, 16 h; series mostly up to 62.6 µM; also: nearly all actives have a fitted effect of over 50% in size; also: potency is read from the fitted curve at half-maximal effect
# Procedure, shortened: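 VDR-bla cell line, quantitative HTS format; 16 h compound incubation (37C, 5% CO2); ATP-based CellTiter-Glo luminescence measured in the reporter assay wells.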
# [8] = qHTS assay to identify small molecule agonists of the AP-1 signaling pathway (AID 1159526; calls by dose curve; also: potency is read from the fitted curve at half-maximal effect); settings: ME-180 (cervical carcinoma) AP-1-bla reporter, beta-lactamase FRET ratio, 5 h; series mostly up to 76.8 µM
# [9] = biological target: Nuclear receptor ROR-gamma (Homo sapiens) (UniProt P51449); experiment: qHTS assay to identify small molecule antagonists of the retinoid-related orphan receptor gamma (ROR-gamma) signaling pathway (AID 1159521; also: nearly all actives have a fitted effect of over 50% in size; also: potency is read from the fitted curve at half-maximal effect); settings: Tet-on RORgamma CHO cells, RORE-luciferase, 16 h; series mostly up to 92.4 µM
# Procedure, shortened: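 Tet-on RORγ CHO cells carrying a ROR response element–luciferase reporter were pretreated with compounds for 2 h, then induced with 1 uM (final) doxycycline hyclate for 16 h at 37 C. Antagonism was read as decreased ONE-Glo luminescence.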
Structure (SMILES),Potency [1],Potency [2],Potency [3],Potency [4],Potency [5],Potency [6],Potency [7],Potency [8],Potency [9],"viability change, negative = cytotoxic [6]",activation [8]
CCCC(C(=O)OCCN(CC)CC)(c1ccccc1)c1ccccc1,19 µM (active),inactive,inactive,inactive,inactive,inactive,–,–,–,–,–
CCN(CC)CCNC(=O)COc1ccc(OC)cc1,inactive,inactive,inactive,inactive,inactive,inactive,inactive,inactive,–,–,–
c1cc(N(CC2CO2)CC2CO2)ccc1Cc1ccc(N(CC2CO2)CC2CO2)cc1 (stereo unspecified),inactive,inactive,inactive,inactive,54.5 µM (active),inactive,–,–,–,–,–
O=C1c2ccccc2C(=O)C1c1nc2ccccc2c(Br)c1O,–,inactive,inactive,inactive,inactive,inactive,inactive,–,inactive,–,–
c1csc(SSc2cccs2)c1,inactive,inactive,inactive,inactive,–,inactive,inactive,–,24.3 µM (active),–,–
Cc1cscn1,inactive,inactive,inactive,inactive,inactive,inactive,inactive,inactive,–,–,–
COC(=O)c1nc(Cl)c(Cl)nc1N,23.9 µM (active),15.1 µM (active),inactive,21.3 µM (active),13.3 µM (active),inactive,11.9 µM (active),–,3.76 µM (active),–,–
CN(C(=O)CN(CCO)CC(=O)N(C)C(C)(C)Cc1ccccc1)C(C)(C)Cc1ccccc1,–,inactive,inactive,inactive,29.8 µM (active),–,inactive,–,26.6 µM (active),–,–
Cc1cccc(N(C)C(=S)Oc2ccc3c(c2)CCC3)c1,inactive,inactive,inactive,inactive,inactive,inactive,inactive,inactive,–,–,–
NNC(=O)CP(=O)(c1ccccc1)c1ccccc1,inactive,inactive,inactive,inactive,inactive,inactive,inactive,inactive,–,–,–
CC(CN(C)C)C(C)(O)Cc1ccc(Cl)cc1 (stereo unspecified),inactive,inactive,inactive,inactive,inactive,inactive,inactive,inactive,–,–,–
CC(=O)c1ccc([N+](=O)[O-])cc1,inactive,inactive,inactive,–,inactive,inactive,inactive,inactive,–,–,–
CC1CC(OC(=O)C(O)c2ccccc2)CC(C)(C)N1C (stereo unspecified),inactive,inactive,inactive,–,inactive,inactive,inactive,inactive,inactive,–,–
Cc1cc(=O)c2c(O)c3c(O)cc(=O)c4c3c3c(cc(O)c1c23)C(C)(C)C=4O,–,inactive,inactive,–,1.64 µM (active),–,0.731 µM (active),–,0.82 µM (active),5.76% [at 15.8 µM],-0.228% [at 15.8 µM]
CN1C(=O)c2ccccc2C1=O,–,inactive,inactive,–,inactive,–,–,inactive,inactive,–,–
CO[C@]1(NC(=O)CSC(F)F)C(=O)N2C(C(=O)O)=C(CSc3nnnn3CCO)CO[C@H]21,inactive,inactive,inactive,–,inactive,inactive,inactive,inactive,–,–,–
COC(=O)CS,inactive,inactive,inactive,–,inactive,inactive,inactive,–,inactive,–,–
Cc1c(C)c2c(c(C)c1OC(=O)CCC(=O)OCCO)CC[C@@](C)(CCC[C@H](C)CCC[C@H](C)CCCC(C)C)O2,26.8 µM (active),inactive,inactive,–,inactive,inactive,26.6 µM (active),–,–,–,–
O=C(CCc1ccc(O)cc1)c1c(O)cc(O)cc1O,inactive,inactive,inactive,–,inactive,inactive,inactive,inactive,–,–,–
CC=C(Cl)Cl,inactive,inactive,inactive,–,inactive,inactive,inactive,inactive,inactive,–,–
CCOC(=O)c1ccccc1C(=C1C=C(Br)C(=O)C(Br)=C1)c1cc(Br)c(O)c(Br)c1,inactive,inactive,inactive,–,51.3 µM (active),inactive,inactive,–,22.9 µM (active),–,–
CCC1NC(=O)c2cc(S(N)(=O)=O)c(Cl)cc2N1 (stereo unspecified),inactive,inactive,inactive,–,inactive,inactive,inactive,inactive,inactive,–,–
Nc1cccc2c1CN(C1CCC(=O)NC1=O)C2=O (stereo unspecified),inactive,inactive,inactive,–,inactive,–,inactive,inactive,inactive,–,–
Oc1ccc(Cl)c2cccnc12,–,inactive,inactive,–,–,inactive,0.376 µM (active),–,inactive,–,–
Cc1ccc(CO)cc1,inactive,inactive,inactive,–,inactive,inactive,inactive,inactive,inactive,–,–
O=C(Cn1ccnc1[N+](=O)[O-])NCCO,inactive,inactive,inactive,–,inactive,inactive,inactive,inactive,inactive,–,–
O=[N+]([O-])c1ccc(O/N=C/c2cc(Br)c(O)c(Br)c2)c([N+](=O)[O-])c1,–,inactive,inactive,–,–,inactive,inactive,–,6.82 µM (active),–,–
CCCCC(CC)COP(=O)(O)O (stereo unspecified),inactive,inactive,inactive,–,inactive,inactive,inactive,39.6 µM (active),inactive,–,–
CCCCCCCCN,inactive,inactive,inactive,–,inactive,inactive,inactive,inactive,inactive,–,–
